Common to all, as to conditions: mRNA level, 48 h; actives raise or lower the signal
Read-out in assay [1]: NAD(P)H dehydrogenase [quinone] 1 (NQO1), NQO1 (gene 1728)
As to the kind of experiment: LTEA_HepaRG_NQO1: Life Technologies and Expression Analysis (LTEA) Assay for NAD(P)H dehydrogenase [quinone] 1 (NQO1) using HepaRG (AID 2283526). The method in brief:
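Transcript induction or suppression is quantified by qRT-PCR in human HepaRG liver cells dosed for 48 hours. Eight half-log concentrations topping at 100 uM are used, with 0.5% DMSO as vehicle and baseline.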

Read-out in assay [2]: Nuclear factor erythroid 2-related factor 2 (Homo sapiens) (UniProt Q16236)
As to the kind of experiment: LTEA_HepaRG_NFE2L2: Life Technologies and Expression Analysis (LTEA) Assay for Nuclear factor erythroid 2-related factor 2 (NFE2L2) Transcription Factor using HepaRG (AID 2283527).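 Further: TaqMan qRT-PCR transcript level normalised to ACTB GAPDH and POLR2A housekeeping genes.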 Summed up: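 HepaRG, 48 h dosing, 8-pt half-log series from 100 uM in 0.5% DMSO, duplicates. Read-out: NFE2L2 mRNA by qRT-PCR (ACTB/GAPDH/POLR2A normalization). Bidirectional curve fit vs DMSO baseline.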

Read-out in assay [3]: succinate dehydrogenase complex iron sulfur subunit B (SDHB), SDHB (gene 6390)
As to the kind of experiment: LTEA_HepaRG_SDHB: Life Technologies and Expression Analysis (LTEA) Assay for succinate dehydrogenase complex iron sulfur subunit B (SDHB) using HepaRG (AID 2283528). The method in brief:
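Readout is SDHB transcript level by qRT-PCR, normalised to three housekeeping genes and fitted bidirectionally against 0.5% DMSO vehicle. Human HepaRG cells were treated for 48 h at up to 100 uM.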

Read-out in assay [4]: Signal transducer and activator of transcription 3 (Homo sapiens) (UniProt P40763)
Description: LTEA_HepaRG_STAT3: Life Technologies and Expression Analysis (LTEA) Assay for Signal transducer and activator of transcription (STAT3) using HepaRG (AID 2283529). The method in brief:
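HepaRG, 48 h exposure, 8-pt half-log series (top 100 uM), 0.5% DMSO vehicle, duplicates. Readout: STAT3 transcript by Fluidigm qRT-PCR, housekeeping-normalized; bidirectional fit vs DMSO baseline.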

Read-out in assay [5]: solute carrier (SLCO1B1), SLCO1B1 (gene 10599)
Description: LTEA_HepaRG_SLCO1B1: Life Technologies and Expression Analysis (LTEA) Assay for solute carrier (SLCO1B1) using HepaRG (AID 2283530). The method in brief:
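HepaRG, serum-free induction medium, 48 h dosing, 8-pt half-log from 100 uM, 0.5% DMSO vehicle, duplicates. Readout: SLCO1B1 mRNA, qRT-PCR, ACTB/GAPDH/POLR2A normalization; up or down fit vs DMSO.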

Read-out in assay [6]: sulfotransferase 2A1 (SULT2A1), SULT2A1 (gene 6822)
Description: LTEA_HepaRG_SULT2A1: Life Technologies and Expression Analysis (LTEA) Assay for sulfotransferase 2A1 (SULT2A1) using HepaRG (AID 2283531). Summed up:
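Transcript levels of SULT2A1, quantified by qRT-PCR and normalized to three housekeeping genes, serve as the readout. Human HepaRG cultures receive test chemicals for 48 h at up to 100 uM in half-log steps, with 0.5% DMSO vehicle.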

Read-out in assay [7]: Transforming Growth Factor (TGFA), TGFA (gene 7039)
Description: LTEA_HepaRG_TGFA: Life Technologies and Expression Analysis (LTEA) Assay for Transforming Growth Factor (TGFA) using HepaRG (AID 2283532). The method in brief: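 qRT-PCR read-out of TGFA transcript, normalized to three housekeeping genes, fitted bidirectionally against 0.5% DMSO baseline. Human HepaRG cultures received chemicals for 48 h at eight half-log concentrations, top 100 uM.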

Read-out in assay [8]: Transforming Growth Factor (TGFB1), TGFB1 (gene 7040)
Description: LTEA_HepaRG_TGFB1: Life Technologies and Expression Analysis (LTEA) Assay for Transforming Growth Factor (TGFB1) Transporter using HepaRG (AID 2283533). Summed up: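 HepaRG, 48 h post-plating, switched to serum-free induction medium; chemicals 100 uM top, half-log, 8 pts, 0.5% DMSO, dup; 48 h exposure; RNA → Fluidigm TaqMan qRT-PCR; norm ACTB/GAPDH/POLR2A; bidirectional fit vs DMSO.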

Read-out in another assay: TIMP1, TIMP1 (gene 7076)
As to the kind of experiment: LTEA_HepaRG_TIMP1: Life Technologies and Expression Analysis (LTEA) Assay for TIMP1 using HepaRG (AID 2283534).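 On outcome: TaqMan qRT-PCR signal normalized to ACTB GAPDH and POLR2A housekeeping genes.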 Summed up: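 Readout is TIMP1 mRNA level measured by qRT-PCR and normalized to three housekeeping genes. Human HepaRG cells were treated for 48 h in duplicate at eight concentrations up to 100 uM (0.5% DMSO); gain or loss fitted against DMSO.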

Read-out in assay [9]: Tumor necrosis factor receptor 1 (TNFRSF1A), TNFRSF1A (gene 7132)
As to the kind of experiment: LTEA_HepaRG_TNFRSF1A: Life Technologies and Expression Analysis (LTEA) Assay for Tumor necrosis factor receptor 1 (TNFRSF1A) using HepaRG (AID 2283535). The method in brief:
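Read-out is TNFRSF1A transcript level by TaqMan qRT-PCR, normalized to three housekeeping genes, scored as gain or loss of signal versus 0.5% DMSO. Human HepaRG cells received test chemicals for 48 h at up to 100 uM (half-log series).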

Among the data in PubChem BioAssay (EPA / NIEHS) are outcome and AC50 values, retold here.

Usually AC50 stands for the concentration at which the activity in the assay is half-maximal.

The source made the active and inactive calls. How the source made its calls: active means hit-call score of the fitted dose curve at least 0.9, where 1 is the maximum; inactive means score below 0.9.

Nuclear factor erythroid 2-related factor 2 (Homo sapiens), sequence (Q16236 whole entry, looked up): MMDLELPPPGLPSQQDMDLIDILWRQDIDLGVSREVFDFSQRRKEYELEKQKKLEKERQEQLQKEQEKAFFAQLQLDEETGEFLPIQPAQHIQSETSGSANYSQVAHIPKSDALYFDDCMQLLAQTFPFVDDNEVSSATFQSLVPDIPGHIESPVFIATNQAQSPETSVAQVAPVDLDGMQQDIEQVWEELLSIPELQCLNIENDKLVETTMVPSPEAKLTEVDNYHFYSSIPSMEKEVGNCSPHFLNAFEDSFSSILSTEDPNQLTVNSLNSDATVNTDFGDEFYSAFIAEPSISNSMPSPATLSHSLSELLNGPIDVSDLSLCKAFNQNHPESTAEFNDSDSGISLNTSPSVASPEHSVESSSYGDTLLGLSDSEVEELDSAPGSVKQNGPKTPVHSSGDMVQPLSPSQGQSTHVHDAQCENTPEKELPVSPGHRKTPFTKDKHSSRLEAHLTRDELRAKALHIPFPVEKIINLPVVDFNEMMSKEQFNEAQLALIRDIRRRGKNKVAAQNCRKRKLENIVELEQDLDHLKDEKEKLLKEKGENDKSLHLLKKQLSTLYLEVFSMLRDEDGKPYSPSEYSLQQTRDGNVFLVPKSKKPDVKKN
Signal transducer and activator of transcription 3 (Homo sapiens), sequence (P40763 whole entry, looked up): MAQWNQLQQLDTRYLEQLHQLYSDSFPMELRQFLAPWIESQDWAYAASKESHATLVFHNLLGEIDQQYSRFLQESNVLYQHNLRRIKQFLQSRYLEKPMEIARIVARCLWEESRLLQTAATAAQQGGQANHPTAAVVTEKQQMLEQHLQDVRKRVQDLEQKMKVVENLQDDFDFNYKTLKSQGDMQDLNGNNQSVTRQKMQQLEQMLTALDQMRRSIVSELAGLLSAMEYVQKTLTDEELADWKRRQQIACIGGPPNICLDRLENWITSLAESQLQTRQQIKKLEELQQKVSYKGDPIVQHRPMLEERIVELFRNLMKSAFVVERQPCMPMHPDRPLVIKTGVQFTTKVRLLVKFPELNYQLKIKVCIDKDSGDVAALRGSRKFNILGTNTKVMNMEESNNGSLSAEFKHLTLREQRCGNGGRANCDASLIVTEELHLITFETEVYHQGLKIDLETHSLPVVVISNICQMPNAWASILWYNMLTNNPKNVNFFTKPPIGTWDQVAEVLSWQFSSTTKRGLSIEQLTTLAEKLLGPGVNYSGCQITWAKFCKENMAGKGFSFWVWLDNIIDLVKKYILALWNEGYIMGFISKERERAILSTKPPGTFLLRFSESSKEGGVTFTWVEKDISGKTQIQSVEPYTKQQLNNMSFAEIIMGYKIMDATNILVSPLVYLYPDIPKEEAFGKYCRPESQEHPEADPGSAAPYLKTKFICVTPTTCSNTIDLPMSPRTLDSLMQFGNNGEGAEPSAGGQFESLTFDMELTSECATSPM

For the molecule `CN(C)c1nc(=O)n(C2CCCCC2)c(=O)n1C`, the molecule was classed as inactive in assay [1], in assay [2], in [3], in assay [4], in assay [5] and in [6]. Besides, the outcome is “inactive” in [7]; “inactive” in assay [8]; “inactive” in the assay with TIMP1, TIMP1 (gene 7076); “inactive” in assay [9].
Regarding `CCCCCCCCOC(=O)c1ccccc1C(=O)OCCCCCCCC`, the outcome in [1], in assay [2], in assay [3], in [4], in assay [5] and in assay [6] was inactive. In addition, the outcome in assay [7] was “inactive”; in assay [8], “inactive”; with TIMP1, TIMP1 (gene 7076), “inactive”; in [9], “inactive”.
For `N#Cc1ccc(N(CC(N)=O)CC(F)(F)F)cc1C(F)(F)F`, the call in assay [1], in assay [2], in assay [3], in assay [4], in [5] and in [6] was inactive. In addition, the outcome in assay [7] was “inactive”; in assay [8], “inactive”; with TIMP1, TIMP1 (gene 7076), “inactive”; in assay [9] it was “inactive”.
`C=CC(N)=O`: the molecule was classed as inactive in assay [1], in assay [2], in assay [3], in [4], in assay [5] and in assay [6]. Moreover, the outcome is “inactive” in assay [7]; “inactive” in [8]; “inactive” with TIMP1, TIMP1 (gene 7076); “inactive” in assay [9].
Consider `O=S(=O)(O)C(F)(F)C(F)(F)C(F)(F)C(F)(F)F`, for which the result in [1], in assay [2], in [3], in assay [4], in assay [5] and in assay [6] was inactive. The outcome is “inactive” in assay [7]; “inactive” in assay [8]; “inactive” in the assay with TIMP1, TIMP1 (gene 7076); “inactive” in assay [9].
With `O=C(NC(=O)c1c(F)cccc1F)Nc1cc(Cl)c(OC(F)(F)C(F)F)c(Cl)c1`, the outcome in [1], in assay [2], in assay [3], in [5], in assay [6] and in assay [7] was inactive. Further, the outcome in [8] is “inactive”; with TIMP1, TIMP1 (gene 7076), “inactive”; in assay [9] it was “inactive”. Moreover, the concentration at half-maximal activity (AC50) in assay [4] was 9.92 µM (active).
Turning to `CCNc1nc(NC(C)C)nc(SC)n1`, the outcome in assay [1], in assay [2], in assay [3], in assay [4], in assay [5] and in assay [6] was inactive. Further, the outcome is “inactive” in assay [7]; “inactive” in assay [8]; “inactive” in the assay with TIMP1, TIMP1 (gene 7076); “inactive” in [9].
Take `CC(C)C(=O)OCC(C)(C)C(OC(=O)C(C)C)C(C)C` (configuration not stated): the call in assay [1], in assay [2], in assay [3], in [5], in assay [6] and in assay [7] was inactive. The outcome in [8] was “inactive”; with TIMP1, TIMP1 (gene 7076), “inactive”; in assay [9], “inactive”.
As for `CCSC(=O)N(CC)C1CCCCC1`, the molecule was classed as inactive in assay [1], in [2], in [3], in assay [4], in assay [5] and in assay [6]. The outcome in [7] is “inactive”; with TIMP1, TIMP1 (gene 7076), “inactive”; in assay [9], “inactive”.
`CCCCCCOC(=O)c1ccccc1C(=O)OCCCCCC`: the molecule was called inactive in assay [1], in [2], in assay [3], in assay [4], in [5] and in assay [6]. The outcome in [7] is “inactive”; in assay [8], “inactive”; in the assay with TIMP1, TIMP1 (gene 7076) it was “inactive”; in [9], “inactive”.
On to `CN(C)CCO`, for which the outcome in assay [1], in assay [2], in assay [3], in assay [4], in [5] and in [6] was inactive. Besides, the outcome in assay [7] is “inactive”; in assay [8], “inactive”; with TIMP1, TIMP1 (gene 7076), “inactive”; in [9], “inactive”.
For the molecule `C[C@]12CCC(=O)C=C1CC[C@@H]1[C@@H]2CC[C@]2(C)C(=O)CC[C@@H]12`, the outcome in [1] was “inactive”; in [2], “inactive”; in [3] it was “inactive”; in assay [5], “inactive”; in [8], “inactive”; with TIMP1, TIMP1 (gene 7076), “inactive”. For the same molecule, the molecule was called inactive in assay [9]. Besides, the AC50 in [6] was 15.2 µM (active); in assay [7], 50 µM (active).
In the case of `CCC(=O)O[C@H]1CC[C@H]2[C@@H]3CCC4=CC(=O)CC[C@]4(C)[C@H]3CC[C@]12C`, the result in assay [1], in assay [2], in assay [3], in assay [4], in assay [6] and in assay [7] was inactive. The outcome in assay [8] is “inactive”; with TIMP1, TIMP1 (gene 7076), “inactive”; in [9], “inactive”. Besides, the half-maximal activity concentration (AC50) in assay [5] was 12.6 µM (active).
For `O=C(O)C(F)(F)C(F)(F)C(F)(F)C(F)(F)C(F)(F)C(F)(F)C(F)(F)C(F)(F)C(F)(F)F`, the molecule was called inactive in assay [1] and in assay [2]. Further, the AC50 in assay [3] is 88.9 µM (active); in assay [4], 79.3 µM (active); in [5] it was 61.8 µM (active); in assay [6], 35.7 µM (active); in assay [7], 23.4 µM (active); in [8] it was 23.3 µM (active). Besides, the AC50 was 91.7 µM (active) in the assay with TIMP1, TIMP1 (gene 7076) and 78 µM (active) in assay [9].
`CCOP(=S)(OCC)SCSC(C)(C)C`: the call in [1], in [2], in assay [3], in assay [4], in [5] and in assay [7] was inactive. The outcome in assay [8] was “inactive”; with TIMP1, TIMP1 (gene 7076), “inactive”; in [9], “inactive”. Also, the AC50 in assay [6] is 10.4 µM (active).
